According to PubChem BioAssay (NCATS):
Inconclusive results are not listed. Calls of active or inactive are those of the source. The call rests on the fitted dose curve; in most records, active means well fitted inhibition curve with a large enough effect; inconclusive means small, poorly fitted or top-dose-only effect; inactive means flat fitted curve, though single readings scatter.

Tests used:
PAD = test: qHTS profiling for inhibitors of Plasmodium falciparum proliferation (AID 504749);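 further: 0% = DMSO vehicle and full inhibition = artemisinin control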; details: P. falciparum in erythrocytes, SYBR Green DNA, 72 h; series mostly up to 28.7 µM
Outline: (§1)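 P. falciparum-infected erythrocytes (0.3% parasitemia, 2.5% hematocrit) incubated with compound 72 h at 37 C, 5% CO2. Parasite DNA detected by SYBR Green after lysis, overnight at room temperature; normalised to 0.29 uM artemisinin and DMSO.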

PC15 = test: as above; details: P. falciparum in erythrocytes, SYBR Green DNA, 72 h; series mostly up to 28.7 µM
Outline: as §1

PC26 = test: as above; details: P. falciparum in erythrocytes, SYBR Green DNA, 72 h; series mostly up to 28.7 µM
Outline: as §1

PC49 = test: as above; details: P. falciparum in erythrocytes, SYBR Green DNA, 72 h; series mostly up to 28.7 µM
Outline: as §1

SC27B = test: as above; details: P. falciparum in erythrocytes, SYBR Green DNA, 72 h; series mostly up to 28.7 µM
Outline: as §1

TAB109 = test: as above; details: P. falciparum in erythrocytes, SYBR Green DNA, 72 h; series mostly up to 28.7 µM
Outline: as §1

TAB113 = test: as above; details: P. falciparum in erythrocytes, SYBR Green DNA, 72 h; series mostly up to 28.7 µM
Outline: as §1

TAB165 = test: as above; details: P. falciparum in erythrocytes, SYBR Green DNA, 72 h; series mostly up to 28.7 µM
Outline: as §1

CRL-7250 = normal cell line; test: Cytotoxic Profiling of Annotated Libraries Using Quantitative High-Throughput Screening (AID 1296008); details: Five cell lines viability, CellTiter-Glo ATP luminescence, 48-72 h; stronger effect = lower value; on max response: on the % scale 0 is the no-effect control and ±100 the full control effect
Outline: (§2)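 Cells exposed to compounds for 48 or 72 hr at 37 degrees Celsius. Viability read as ATP-coupled luminescence with CellTiter-Glo after 10 min at room temperature.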

HEK293 = test: as above; details: Five cell lines viability, CellTiter-Glo ATP luminescence, 48-72 h; stronger effect = lower value
Outline: as §2

HaCat [1] = test: as above; details: Five cell lines viability, CellTiter-Glo ATP luminescence, 48-72 h; stronger effect = lower value
Outline: as §2

KB-3-1 = test: as above; details: Five cell lines viability, CellTiter-Glo ATP luminescence, 48-72 h, stronger effect = lower value
Outline: as §2

NIH3T3 = test: as above; details: Five cell lines viability, CellTiter-Glo ATP luminescence, 48-72 h; stronger effect = lower value
Outline: as §2

MCC-13 = test: qHTS assay to identify novel small-molecules to repurpose for Merkel cell carcinoma treatment (AID 1296009); details: MCC and control cell lines, CellTiter-Glo viability, 72 h; series mostly up to 46 µM
Outline: (§3)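 Cells were treated for 72 hr at 37 degree celsius with compounds in 8- or 11-point dose response. Viability was read by CellTiter-Glo luminescence, normalized to no-cell (cytotoxicity) and DMSO controls.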

MCC-26 = test: as above; details: MCC and control cell lines, CellTiter-Glo viability, 72 h; series mostly up to 46 µM
Outline: as §3

MKL-1 = test: as above; details: MCC and control cell lines, CellTiter-Glo viability, 72 h; series mostly up to 46 µM
Outline: as §3

MKL-2 = test: as above; details: MCC and control cell lines, CellTiter-Glo viability, 72 h; series mostly up to 46 µM
Outline: as §3

W2 = test: qHTS profiling for inhibitors of Plasmodium falciparum proliferation (AID 504749);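 further: 0% = DMSO vehicle and full inhibition = artemisinin control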; details: P. falciparum in erythrocytes, SYBR Green DNA, 72 h; series mostly up to 28.7 µM
Outline: as §1

HEK293T = test: qHTS assay to identify novel small-molecules to repurpose for Merkel cell carcinoma treatment (AID 1296009); details: MCC and control cell lines, CellTiter-Glo viability, 72 h; at 44.8 µM (top of the series) unless noted
Outline: as §3

HACAT [2] = test: as above; details: MCC and control cell lines, CellTiter-Glo viability, 72 h; at 44.8 µM (top of the series) unless noted
Outline: as §3
Further: nearly all actives have a fitted effect of over 60% in size.

O=C1c2ccccc2S(=O)(=O)N1CCCCN1CCN(c2ncccn2)CC1
inactive: Potency (PAD) | Potency (PC15) | Potency (PC26) | Potency (PC49) | Potency (SC27B) | Potency (TAB109) | Potency (TAB113) | Potency (TAB165) | max response (CRL-7250) -12.2% | max response (HEK293) -4.06% | max response (HaCat [1]) -10.1% | max response (KB-3-1) -5.25% | outcome (NIH3T3) | outcome (MCC-13) | outcome (MCC-26) | outcome (MKL-1) | outcome (MKL-2)

CCCOC(=O)c1ccc(N)cc1
inactive: Potency (PAD) | Potency (PC15) | Potency (PC26) | Potency (PC49) | Potency (SC27B) | Potency (TAB109) | Potency (TAB113) | Potency (TAB165) | Potency (W2) | outcome (CRL-7250) | outcome (HEK293) | max response (HaCat [1]) -1.1% | max response (NIH3T3) -2.69% | outcome (HEK293T) | outcome (MCC-13) | outcome (MCC-26) | outcome (MKL-1) | outcome (MKL-2)

NS(=O)(=O)c1cc(-c2nn[nH]n2)c(NCc2cccs2)cc1Cl
inactive: Potency (PAD) | Potency (PC15) | Potency (PC26) | Potency (PC49) | Potency (SC27B) | Potency (TAB109) | Potency (TAB113) | Potency (TAB165) | Potency (W2) | max response (CRL-7250) 1.54% | outcome (HEK293) | max response (HaCat [1]) -8.31% | max response (NIH3T3) -0.0304% | outcome (HEK293T) | outcome (MCC-13) | outcome (MCC-26) | outcome (MKL-1) | outcome (MKL-2)

CC(=O)[C@@]1(O)CC[C@H]2[C@@H]3C[C@H](C)C4=CC(=O)C=C[C@]4(C)[C@@]3(F)[C@@H](O)C[C@@]21C
inactive: max response (CRL-7250) -3.29% | outcome (HEK293) | max response (HaCat [1]) 4.35% | max response (NIH3T3) 4.42% | outcome (HEK293T) | outcome (MCC-13) | outcome (MCC-26) | outcome (MKL-1) | outcome (MKL-2)

Cc1cccc(Nc2ccccc2C(=O)O)c1C
inactive: Potency (PAD) | Potency (PC15) | Potency (PC26) | Potency (PC49) | Potency (SC27B) | Potency (TAB109) | Potency (TAB113) | Potency (TAB165) | Potency (W2) | max response (CRL-7250) 0.921% | max response (HEK293) -1.57% | outcome (HaCat [1]) | max response (NIH3T3) 1.27% | outcome (HACAT [2]) | outcome (MCC-13) | outcome (MKL-1) | outcome (MKL-2)

COc1ccccc1OCC(O)CO (stereo not given)
inactive: outcome (CRL-7250) | max response (HEK293) -2.29% | outcome (HaCat [1]) | outcome (NIH3T3) | outcome (HACAT [2]) | outcome (MCC-13) | outcome (MCC-26) | outcome (MKL-1) | outcome (MKL-2)

O=c1[nH]cnc2nc[nH]c12
inactive: Potency (PAD) | Potency (PC15) | Potency (PC26) | Potency (PC49) | Potency (SC27B) | Potency (TAB109) | Potency (TAB113) | Potency (TAB165) | Potency (W2) | max response (CRL-7250) -2.48% | max response (HEK293) -1.3% | outcome (HaCat [1]) | max response (NIH3T3) -0.611% | outcome (HACAT [2]) | outcome (MCC-13) | outcome (MCC-26) | outcome (MKL-1) | outcome (MKL-2)

O=C(O)CNC(=O)c1ccccc1I
inactive: Potency (PAD) | Potency (PC15) | Potency (PC26) | Potency (PC49) | Potency (SC27B) | Potency (TAB109) | Potency (TAB113) | Potency (TAB165) | Potency (W2) | max response (CRL-7250) 4.72% | max response (HEK293) -1.69% | max response (HaCat [1]) -16.3% | outcome (NIH3T3) | outcome (MCC-13) | outcome (MKL-1) | outcome (MKL-2)

Cc1cc(C)c(NC(=O)CN(CC(=O)O)CC(=O)O)c(C)c1Br
inactive: Potency (PC15) | Potency (PC26) | Potency (PC49) | Potency (W2) | max response (CRL-7250) -2.84% | max response (HEK293) -7.54% | outcome (HaCat [1]) | max response (NIH3T3) -1.07% | outcome (HACAT [2]) | outcome (MCC-13) | outcome (MCC-26) | outcome (MKL-1) | outcome (MKL-2)

CN(C(=O)c1c(O)c2ccccc2n(C)c1=O)c1ccccc1
inactive: Potency (PAD) | Potency (PC15) | Potency (PC26) | Potency (PC49) | Potency (SC27B) | Potency (TAB109) | Potency (TAB165) | Potency (W2) | max response (CRL-7250) 0.215% | max response (HEK293) -2.97% | max response (HaCat [1]) -1.18% | outcome (NIH3T3) | outcome (MCC-13) | outcome (MCC-26) | outcome (MKL-1) | outcome (MKL-2)

CC1CCN(CCCC(=O)c2ccc(F)cc2)CC1
inactive: Potency (PAD) | Potency (PC15) | Potency (PC26) | Potency (PC49) | Potency (SC27B) | Potency (TAB109) | Potency (TAB113) | Potency (TAB165) | max response (CRL-7250) -0.306% | max response (HEK293) -0.532% | outcome (HaCat [1]) | max response (NIH3T3) -1.04% | outcome (HACAT [2]) | outcome (MCC-13) | outcome (MCC-26) | outcome (MKL-1) | outcome (MKL-2)

Cc1c(I)c(=O)n(-c2ccccc2)n1C
inactive: Potency (PAD) | Potency (PC15) | Potency (PC26) | Potency (PC49) | Potency (SC27B) | Potency (TAB109) | Potency (TAB113) | Potency (TAB165) | Potency (W2) | max response (CRL-7250) 1.27% | max response (HEK293) -2.1% | max response (HaCat [1]) -20.9% | outcome (NIH3T3) | outcome (MCC-13) | outcome (MKL-1) | outcome (MKL-2)

CC(=O)Nc1ccc(OCCOCCOc2ccc(NC(C)=O)cc2)cc1
inactive: Potency (PAD) | Potency (PC15) | Potency (PC26) | Potency (PC49) | Potency (SC27B) | Potency (TAB109) | Potency (TAB113) | Potency (TAB165) | Potency (W2) | max response (CRL-7250) 0.416% | outcome (HEK293) | max response (HaCat [1]) 3.25% | max response (NIH3T3) 4.13% | outcome (HEK293T) | outcome (MCC-13) | outcome (MCC-26) | outcome (MKL-1) | outcome (MKL-2)

Cc1cccc(C(=O)O)c1O
inactive: Potency (PAD) | Potency (PC15) | Potency (PC26) | Potency (PC49) | Potency (SC27B) | Potency (TAB109) | Potency (TAB113) | Potency (TAB165) | Potency (W2) | max response (CRL-7250) -0.667% | max response (HEK293) -2.23% | outcome (HaCat [1]) | outcome (NIH3T3) | outcome (HACAT [2]) | outcome (MCC-13) | outcome (MCC-26) | outcome (MKL-1) | outcome (MKL-2)
